Measured values reported in PubChem BioAssay.
Active and inactive are the calls of the source.

What was measured:
[1] = E. coli DRC41 culture turbidity changes, primary screen, E. coli filamentation inducer project, strain DRC41, OD650, 48 h (AID 1152);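 also: E. coli MC1000 strain DRC41 lacking acrAB efflux pump and sulA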; conditions: E. coli DRC41 (acrAB sulA), higher = more signal, called active from +8 up or from −8 down
[2] = small-molecule binders of probe aLefty1, primary screen, biochemical, small-molecule microarray, 635/667 nm fluorescence (AID 1153); conditions: higher = more signal;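 also: score merges spot fluorescence with signal-to-noise ratio from the scanned slide images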
[3] = PSAC antagonists in infected red cells, primary screen, cell-based, P. falciparum Indochina, OD700, 1 h (AID 1154); conditions: P. falciparum Indochina infected RBC osmotic lysis, higher = more signal, called active from +8 up or from −8 down
[4] = PSAC antagonists in infected red cells, primary screen, cell-based, P. falciparum Indochina, OD700, 2 h (AID 1155);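 also: lysis reports solute entry through the parasite surface anion channel PSAC; channel blockers reduce lysis of infected cells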; conditions: P. falciparum Indochina infected erythrocytes, osmotic lysis OD700; higher = more signal, called active from +8 up or from −8 down
[5] = osmotic lysis modulators in infected erythrocytes, primary screen, PSAC antagonist project, cell-based, P. falciparum Indochina, OD700, 3 h (AID 1156); conditions: higher = more signal, called active from +8 up or from −8 down
[6] = PSAC antagonists in infected red cells, primary screen, cell-based, P. falciparum Indochina, OD700, 18 h (AID 1157); conditions: P. falciparum Indochina infected erythrocytes, osmotic lysis OD700, 18 h; higher = more signal, called active from +8 up or from −8 down
[7] = modulators of S6 phosphorylation in cells, primary screen, cell-based, A549, cytoblot, luminescence, serum-stimulated (AID 1158); conditions: A549 phospho-S6 cytoblot, 5 h, higher = more signal;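 also: serum-stimulated A549 lung adenocarcinoma cells; signal is phosphorylated S6 detected by cytoblot immunostaining with HRP secondary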
[8] = molecular target: NADPH oxidase 2 (Homo sapiens) (UniProt P04839); test: NOX2-dependent H2O2 signal modulators, primary screen, NOX inhibitor project, cell-based, HEK293-NOX2, PMA-stimulated, Amplex Red fluorescence (AID 1159); conditions: 45 min, higher = more signal, called active from +8 up or from −8 down; also: test concentration not given here
[9] = molecular target: NADPH oxidase 4 (Homo sapiens) (UniProt Q9NPH5); test: NOX4-dependent H2O2 signal modulators, primary screen, NOX inhibitor project, cell-based, HEK293-NOX4, tetracycline-induced, Amplex Red fluorescence (AID 1160); conditions: 45 min, higher = more signal, called active from +8 up or from −8 down
[10] = molecular target: NADPH oxidase 5 (Homo sapiens) (UniProt Q96PH1); test: NOX5-dependent H2O2 signal modulators, primary screen, NOX inhibitor project, cell-based, HEK293-NOX5, Amplex Red fluorescence (AID 1161); conditions: HEK293-NOX5, ionomycin, 45 min, higher = more signal
Chain of NADPH oxidase 5 (Homo sapiens) (Q96PH1 whole entry, looked up): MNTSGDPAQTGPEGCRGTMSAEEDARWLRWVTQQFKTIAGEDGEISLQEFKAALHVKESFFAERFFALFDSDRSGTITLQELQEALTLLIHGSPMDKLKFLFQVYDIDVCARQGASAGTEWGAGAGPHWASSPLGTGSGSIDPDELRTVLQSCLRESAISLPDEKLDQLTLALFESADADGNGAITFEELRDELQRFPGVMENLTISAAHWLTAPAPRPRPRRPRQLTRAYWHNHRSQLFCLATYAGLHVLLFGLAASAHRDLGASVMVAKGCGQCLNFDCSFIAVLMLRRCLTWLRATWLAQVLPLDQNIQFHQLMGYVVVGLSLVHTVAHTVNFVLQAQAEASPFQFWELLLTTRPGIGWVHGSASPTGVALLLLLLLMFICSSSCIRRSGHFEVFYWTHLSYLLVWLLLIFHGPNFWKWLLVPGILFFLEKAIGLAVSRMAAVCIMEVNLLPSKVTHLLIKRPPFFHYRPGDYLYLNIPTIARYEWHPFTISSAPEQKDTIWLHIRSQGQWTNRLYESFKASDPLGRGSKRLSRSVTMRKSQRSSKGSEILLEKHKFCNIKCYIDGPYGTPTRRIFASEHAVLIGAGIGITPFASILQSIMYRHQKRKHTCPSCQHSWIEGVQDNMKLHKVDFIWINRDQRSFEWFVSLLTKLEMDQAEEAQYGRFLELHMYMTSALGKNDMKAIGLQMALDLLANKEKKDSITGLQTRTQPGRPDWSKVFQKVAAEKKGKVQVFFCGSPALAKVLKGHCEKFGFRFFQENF

Chain of NADPH oxidase 4 (Homo sapiens) (Q9NPH5 whole entry, looked up): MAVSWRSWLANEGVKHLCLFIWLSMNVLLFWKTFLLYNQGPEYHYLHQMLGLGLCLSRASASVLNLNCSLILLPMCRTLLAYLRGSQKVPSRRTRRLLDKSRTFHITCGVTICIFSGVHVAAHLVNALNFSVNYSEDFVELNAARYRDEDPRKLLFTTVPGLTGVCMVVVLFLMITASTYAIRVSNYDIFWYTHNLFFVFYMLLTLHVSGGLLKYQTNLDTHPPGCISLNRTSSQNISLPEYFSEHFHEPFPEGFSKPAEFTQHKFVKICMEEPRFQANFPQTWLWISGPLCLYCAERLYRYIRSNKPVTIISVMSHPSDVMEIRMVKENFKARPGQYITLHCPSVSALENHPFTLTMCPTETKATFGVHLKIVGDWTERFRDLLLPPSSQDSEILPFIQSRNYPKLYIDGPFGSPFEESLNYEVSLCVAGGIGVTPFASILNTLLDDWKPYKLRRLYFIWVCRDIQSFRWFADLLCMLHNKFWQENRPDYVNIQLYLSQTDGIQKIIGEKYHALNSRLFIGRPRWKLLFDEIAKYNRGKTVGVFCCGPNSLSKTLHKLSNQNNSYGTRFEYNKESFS
Chain of NADPH oxidase 2 (Homo sapiens) (P04839 whole entry, looked up): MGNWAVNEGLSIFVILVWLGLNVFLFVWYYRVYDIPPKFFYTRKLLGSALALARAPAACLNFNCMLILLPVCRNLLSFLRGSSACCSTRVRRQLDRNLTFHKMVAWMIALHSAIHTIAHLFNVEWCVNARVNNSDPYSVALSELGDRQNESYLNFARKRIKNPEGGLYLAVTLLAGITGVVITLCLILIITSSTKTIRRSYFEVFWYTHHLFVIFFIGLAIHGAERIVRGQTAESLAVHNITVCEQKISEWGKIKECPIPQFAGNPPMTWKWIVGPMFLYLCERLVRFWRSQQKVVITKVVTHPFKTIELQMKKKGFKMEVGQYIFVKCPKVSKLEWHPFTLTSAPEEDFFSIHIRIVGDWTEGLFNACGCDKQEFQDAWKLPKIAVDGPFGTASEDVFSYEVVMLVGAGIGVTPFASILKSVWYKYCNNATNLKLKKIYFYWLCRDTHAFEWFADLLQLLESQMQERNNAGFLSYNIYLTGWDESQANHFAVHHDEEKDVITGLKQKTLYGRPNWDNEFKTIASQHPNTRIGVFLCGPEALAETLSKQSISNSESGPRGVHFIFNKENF

Row | SMILES | z-score [1] | composite z-score [2] | z-score [3] | z-score [4] | z-score [5] | z-score [6] | z-score [7] | z-score [8] | z-score [9] | z-score [10]
1 | COc1ccc([Si](C)(C)[C@H]2[C@H](CCO)O[C@@]3(C(=O)N(Cc4cccc(N5C(=O)COc6ccccc65)c4)c4ccccc43)[C@@H]2C)cc1 | 1.76 (inactive) | 0.122 | 2.15 (inactive) | 3.18 (inactive) | 1.7 (inactive) | 1.77 (inactive) | 0.805 | -1.26 (inactive) | 1.1 (inactive) | 1.09
2 | CCCCC(O)C1C=CC2C(=O)N(c3ccccc3)C(=O)C2N1Nc1ccc(C(C)C)cc1 (stereo not given) | -0.759 (inactive) | 0.484 | 2.81 (inactive) | 1.44 (inactive) | 0.39 (inactive) | 1.39 (inactive) | -0.843 | -1.5 (inactive) | -3.21 (inactive) | -1.92
3 | CC(CO)N1C(=O)[C@@H]2[C@H]3C(=O)OCC=C[C@H]3OC23C=CCN(CCN2CCOCC2)C(=O)[C@@H]13 (stereo not given in full) | -1.06 (inactive) | -0.482 | 0.158 (inactive) | -0.358 (inactive) | -0.0103 (inactive) | -0.255 (inactive) | -0.471 | 0.381 (inactive) | 0.194 (inactive) | 1.2
4 | COCCOC(=O)N1C(=O)[C@@]2(c3cc(C#Cc4ccc(OC)cc4)ccc31)[C@H](C(=O)Nc1nc3ccccc3s1)[C@H]1C(=O)O[C@H](c3ccccc3)[C@H](c3ccccc3)N1[C@@H]2c1ccc(O)cc1 | 1.05 (inactive) | 0.703 | 3.75 (inactive) | 0.756 (inactive) | 1.2 (inactive) | 1.22 (inactive) | 0.709 | 1.49 (inactive) | -0.118 (inactive) | 0.791
5 | COc1ccc(-c2cc3c(c(CCc4ccccc4)n2)[Si](C(C)C)(C(C)C)OC3)cn1 | -0.0928 (inactive) | -0.196 | 3.8 (inactive) | 0.745 (inactive) | -0.119 (inactive) | 0.114 (inactive) | -0.108 | -0.44 (inactive) | -0.0624 (inactive) | -1.49
6 | N#Cc1ccc(NN2C(C(O)c3ccc(F)cc3)C=CC3C(=O)N(c4ccccc4)C(=O)C32)cc1 (stereo not given) | -0.922 (inactive) | 1.03 | 8.09 (active) | 1.4 (inactive) | 1.36 (inactive) | 1.29 (inactive) | -0.491 | -1.33 (inactive) | -4.55 (inactive) | -2.9
7 | N#Cc1ccc(C(O)C2C=CC3C(=O)N(c4ccccc4)C(=O)C3N2Nc2ccccc2)cc1 (stereo not given) | 0.128 (inactive) | 0.135 | 5.39 (inactive) | -0.173 (inactive) | 1.18 (inactive) | -0.889 (inactive) | 1.64 | -2.73 (inactive) | -4.19 (inactive) | -3.02
8 | [N-]=[N+]=NCc1ccccc1[C@H]1OC(c2ccc(OCCCO)cc2)=N[C@@]1(CCS(=O)(=O)c1ccccc1)C(=O)N1CCCCC1 | -0.193 (inactive) | 0.666 | 25.6 (active) | 9.69 (active) | 3.2 (inactive) | 1.5 (inactive) | 0.515 | 0.0197 (inactive) | 1.56 (inactive) | 1.63
9 | CN1C(=O)C2C=CC(C(O)c3cccc(O)c3)N(Nc3ccccc3)C2C1=O (stereo not given) | -0.85 (inactive) | 0.147 | -0.0746 (inactive) | 0.253 (inactive) | -0.606 (inactive) | 0.287 (inactive) | -0.967 | -2.6 (inactive) | -5.27 (inactive) | -4.62
10 | CCOC(=O)C1=CC[C@@H](c2cccc(Cl)c2)N(S(=O)(=O)c2ccc(C)cc2)C1 | 0.065 (inactive) | 0.0166 | 2.31 (inactive) | -0.389 (inactive) | -0.423 (inactive) | -1.89 (inactive) | 1.02 | 0.201 (inactive) | -0.927 (inactive) | -0.736
11 | COC(=O)[C@H](Cc1ccccc1)N1CC(/C=C/C2CC2)=C[C@H]1[C@H](O)Cc1ccccc1 | -0.555 (inactive) | -0.012 | 1.74 (inactive) | 0.714 (inactive) | -0.377 (inactive) | 0.5 (inactive) | 0.184 | -4.7 (inactive) | -0.819 (inactive) | -0.607
12 | O=C1O[C@H](c2ccccc2)[C@H](c2ccccc2)N2[C@H]1[C@@H](C(=O)Nc1nc3ccccc3s1)[C@]1(C(=O)Nc3ccc(C#CC4(O)CCCCCC4)cc31)[C@H]2c1ccccc1OCCO | -0.569 (inactive) | 0.966 | 2.83 (inactive) | 3.35 (inactive) | 0.602 (inactive) | 1.56 (inactive) | 0.164 | 1.29 (inactive) | 0.578 (inactive) | 1.5
13 | [N-]=[N+]=Nc1ccccc1C[C@]1(C(N)=O)N=C(c2ccc(OCCCO)cc2)O[C@H]1c1ccccc1N=[N+]=[N-] | -0.254 (inactive) | 0.237 | 28.5 (active) | 23.5 (active) | 1.87 (inactive) | 1.16 (inactive) | 1.14 | -4.36 (inactive) | -2.16 (inactive) | -2.52
14 | CCOC(=O)c1ccc(NC(=O)O[C@H]2[C@H](OC(=O)Nc3ccc4c(c3)OCO4)[C@@H](OC(=O)Nc3ccc4c(c3)OCO4)[C@@H](OC)O[C@@H]2CO)cc1 | 0.113 (inactive) | 0.325 | 10.4 (active) | 1.31 (inactive) | 0.843 (inactive) | 0.593 (inactive) | 0.0796 | -3.35 (inactive) | -0.689 (inactive) | -1.77
15 | [N-]=[N+]=NCc1ccccc1C[C@@]1(C(=O)N2CCCCC2)N=C(c2ccc(OCCCO)cc2)O[C@@H]1c1ccccc1 | -0.184 (inactive) | 0.0323 | 25.2 (active) | 14.3 (active) | 2.13 (inactive) | 2.51 (inactive) | 0.893 | -2.02 (inactive) | -0.495 (inactive) | -1.49
16 | O=C(NCC(F)(F)F)[C@@H]1c2ccccc2C(=O)N(Cc2ccccc2C(F)(F)F)[C@H]1c1ccc(CO)cc1 | 0.142 (inactive) | -0.0164 | 1.45 (inactive) | 0.478 (inactive) | 0.239 (inactive) | 0.109 (inactive) | -0.537 | 0.536 (inactive) | 0.0258 (inactive) | -0.284
17 | C=C(COC)/C(=C/C[C@H](OC(C)=O)c1ccc(OCCO)cc1)c1cc(C(=O)OC)ccc1OC | 1.28 (inactive) | 0.188 | 24.8 (active) | 7.54 (inactive) | 2.08 (inactive) | 1.14 (inactive) | 0.497 | 1.6 (inactive) | 1.03 (inactive) | -1.34
18 | C=CCNC(=O)[C@H]1[C@@H]2C(=O)O[C@@H](c3ccccc3)[C@@H](c3ccccc3)N2[C@@H](c2ccc(O)cc2)[C@]12C(=O)Nc1ccc(C#CC3(O)CCCCCC3)cc12 | -1.14 (inactive) | 0.898 | 1.79 (inactive) | 0.749 (inactive) | 0.514 (inactive) | 0.319 (inactive) | 0.356 | 1.71 (inactive) | 0.772 (inactive) | 1.06
19 | CC(C)Cc1ccc(CN2CC[C@@H](NC(=O)Nc3ccccc3)C2)cc1 | -3.31 (inactive) | -0.191 | 1.96 (inactive) | 0.981 (inactive) | 1.84 (inactive) | 0.575 (inactive) | -1.03 | -0.507 (inactive) | -0.351 (inactive) | -1.88
20 | Cc1cc(C)cc(N2C(=O)CSC2c2cccc([N+](=O)[O-])c2)c1 (stereo not given) | 0.421 (inactive) | -0.0046 | 0.385 (inactive) | -0.414 (inactive) | 0.652 (inactive) | -0.237 (inactive) | -0.261 | -1.02 (inactive) | -0.364 (inactive) | 0.483
21 | O=C1O[C@@H](c2ccccc2)[C@@H](c2ccccc2)N2[C@@H](c3ccc(OCCO)cc3)[C@]3(C(=O)Nc4ccccc43)[C@@H](C(=O)O)[C@H]12 | 0.635 (inactive) | 1.46 | 7.13 (inactive) | -1.02 (inactive) | -0.202 (inactive) | -1.62 (inactive) | 1.52 | 0.262 (inactive) | -0.444 (inactive) | -0.985
22 | COC(=O)[C@@]1(Cc2ccc(OC)cc2)[C@H]2c3cc(C(=O)N(C)C)n(CCO)c3C[C@H]2CN1C(=O)c1ccccc1 | -1.2 (inactive) | 0.564 | 0.845 (inactive) | 0.145 (inactive) | 0.0732 (inactive) | 0.446 (inactive) | -0.775 | 0.331 (inactive) | -1.49 (inactive) | -1.91
23 | COc1ccc(CCNC(=O)[C@@H]2c3ccccc3C(=O)N(Cc3cc(C(F)(F)F)cc(C(F)(F)F)c3)[C@H]2c2ccc(CO)cc2)cc1 | 0.0073 (inactive) | 0.108 | 4.55 (inactive) | 0.383 (inactive) | 0.767 (inactive) | 0.233 (inactive) | 0.154 | -1.75 (inactive) | 0.194 (inactive) | -0.077
